Calls of active or inactive are those of the source. The calls were made as follows: active = hit-call score of the fitted dose curve at least 0.9, where 1 is the maximum; inactive = score below 0.9.
experiment: ATG_ERE_CIS: Attagene CIS-FACTORIAL HepG2 Assay for Estrogen Response Element (ERE) (AID 2282940); conditions: HepG2 ERE cis-reporter, Attagene RNA transcript; actives raise or lower the signal
Description: ATG_CIS is a cell-based, multiplexed-readout assay that uses HepG2, a human liver cell line, with measurements taken at 24 hours after chemical dosing in a 24-well plate.ATG_ERE_CIS is one of 52 assay component(s) measured or calculated from the ATG_CIS assay. It is designed to make measurements of mRNA induction, a form of inducible reporter, as detected with fluorescence intensity signals by Reverse transcription polymerase chain reaction (RT-PCR) and Capillary electrophoresis technology.Data from the assay component ATG_ERE_CIS was analyzed into 1 assay endpoint. This assay endpoint, ATG_ERE_CIS, was analyzed with bidirectional fitting relative to DMSO as the negative control and baseline of activity. Using a type of inducible reporter, measures of mRNA for gain or loss-of-signal activity can be used to understand the reporter gene at the transcription factor-level as they relate to the gene ESR1. Furthermore, this assay endpoint can be referred to as a primary readout, because this assay has produced multiple assay endpoints where this one serves a reporter gene function. To generalize the intended target to other relatable targets, this assay endpoint is annotated to the nuclear receptor intended target family, where the subfamily is steroidal.
Human liver HepG2 cells are transiently transfected with multiple reporter transcription units (MRTUs) in 6-well plates using FuGene 6 reagent (Roche; 3 ml FuGene/1 mg DNA). The MRTU constructs are regulated by a cis-regulating element (promoter). […] A major difference between the CIS and TRANS system is that in CIS activities of endogenous TFs are measured, whereas the TRANS assay evaluates changes in activities of exogenous, chimeric NR-Gal4 proteins. […] At the end of 24 hour incubation, total RNA was isolated using TriZol reagent (Invitrogen). The isolated RNA is then reverse-transcribed using oligo(dT) primer and Mo-MLV reverse transcriptase (Invitrogen) with DNAse I (Ambion) treatment for 30 min. The one-tenth of the produced cDNA was amplified by PCR using Taq DNA polymerase (Invitrogen) and two reporter sequence-specific primers. The PCR products were fluorescently labeled by primer extension with 6-arboxyfluorescein (6-FAM) 5'-labeled reporter sequence-specific primer (2 min at 95 C, 20 s at 68 C and 10 min at 72 C) and these products were digested with 5U of HpaI (New England Biolabs) for 2h at 37 C. The fragments were purified using Qiaquick PCR columns (Qiagen), analyzed on an ABI 3130xL genetic analyzer (Applied Biosystems) with peak positions identified by using a set of X-rhodamine (ROX)-labeled MapMarker1000 molecular weight standards (BioVentures). The raw capillary electrophoresis data was processed using Attagraph software (Attagene).

| Compound | outcome | AC50 |
| --- | --- | --- |
| CC(C)(O)Cc1ccccc1 | inactive |  |
| CN(C)Cc1cc(CN(C)C)c(O)c(CN(C)C)c1 | inactive |  |
| O=C(O[C@@H]1Cc2c(O)cc(O)cc2O[C@@H]1c1cc(O)c(O)c(O)c1)c1cc(O)c(O)c(O)c1 | inactive |  |
| Nc1ccnc(=O)[nH]1 | inactive |  |
| CC/C=C\CCOC(=O)c1ccccc1O | inactive |  |
| CC1=CP(=O)(c2ccccc2)CC1 (stereo not given) | inactive |  |
| CCCCCOC(=O)CCCCC | inactive |  |
| CC1CCC(C(C)(C)S)C(=O)C1 (stereo not given) | inactive |  |
| CC(C)c1ccc2ncccc2c1 | inactive |  |
| c1ccc2sc(SSN3CCOCC3)nc2c1 | inactive |  |
| C=CC(=O)O[C@H]1C[C@@H]2CC[C@@]1(C)C2(C)C |  | 24.9 µM (active) |
| CC(C)=CCl | inactive |  |
| CCCCCCOc1ccc(N)cc1 | inactive |  |
| CC=C(C)C(C)=O | inactive |  |
| Cc1cc(C)c(C=O)c(C)c1 | inactive |  |
| CCCCCCC=O |  | 26.7 µM (active) |
| CC1=CC=C(C(C)C)CC1 | inactive |  |
| CC(C)c1ccc(O)c(C(C)C)c1 |  | 41.2 µM (active) |
| COc1ccc(-c2coc3cc(O)cc(O)c3c2=O)cc1 |  | 0.397 µM (active) |
| Nc1ccc(O)c([N+](=O)[O-])c1 | inactive |  |

| Compound | outcome | AC50 |
| --- | --- | --- |
| O=C1CCCCCCCCCCCN1 | inactive |  |
| CC=CC(=O)OCC(C)C | inactive |  |
| CCOB(OCC)OCC | inactive |  |
| N=C1C=CC(=C(c2ccc(N)cc2)c2ccc(N)cc2)C=C1 | inactive |  |
| CCOC(=O)C1=NOC(c2ccccc2)(c2ccccc2)C1 | inactive |  |
| COC(C=C(C)CCC=C(C)C)OC | inactive |  |
| COC(Cc1ccccc1)OC | inactive |  |
| NC(=O)Nc1ccccc1 | inactive |  |
| CCc1cccc(C)c1N(C(=O)CS(=O)(=O)O)C(C)COC (stereo not given) |  | 27.5 µM (active) |
| CC1=CCC(C(C)C)C=C1 (stereo not given) | inactive |  |
| O=C1CCCCCCCCCCC1 | inactive |  |
| C=CCNCC=C | inactive |  |
| Nc1nc(N)nc(-c2ccccc2)n1 | inactive |  |
| Cc1ccc([N+](=O)[O-])cc1N | inactive |  |
| COc1cc(C)ccc1O | inactive |  |
| C=C(C)[C@@H]1CC=C(C)CC1 | inactive |  |
| CC(=O)C(C)C | inactive |  |
| CC(C)OC(=O)c1ccccc1 | inactive |  |
| Nc1ccc(C(=O)OCCCOC(=O)c2ccc(N)cc2)cc1 | inactive |  |
| CC(C)(C)N | inactive |  |

— PubChem BioAssay (EPA / NIEHS)
